# Legend:
# Assay in all cases: PBM binding z-score (relative to random genomic background probes); higher = stronger binding; sequences stand for … in GC…GCGATTGACAGCGTAGAATGAAGG
# [1] = system: RARb homodimer (NR concentration 270 nM)
# In short: (§1)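 For binding z-scores, the reference was random background probes on custom Agilent 4×180K protein-binding microarrays. These arrays were incubated 1 h with ligand-free nuclear receptor dimers in PBS pH 7.4, 2% milk, 0.02% Triton X-100, 1 mM DTT, 0.2 mg/mL BSA and 0.4 mg/ml salmon testes DNA. Fluorescence was scanned after antibody detection of each partner (one per run) and regression-normalized.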
# [2] = system: RARg:RXRa (NR concentration 270 nM, RXRa partner concentration 90 nM)
# In short: as §1
# [3] = system: RARg homodimer (NR concentration 270 nM)
# In short: as §1
# [4] = system: RXRa DBDmut IVT, anti-RXR (DBD mutation: RXRa K156A/R161A, NR concentration 90 nM)
# In short: as §1
# [5] = system: RXRa homodimer (NR concentration 180 nM)
# In short: as §1
# [6] = system: THRa:RXRa (NR concentration 90 nM, RXRa partner concentration 90 nM)
# In short: as §1
# [7] = system: THRa homodimer (NR concentration 90 nM)
# In short: as §1
# [8] = system: VDR homodimer (NR concentration 270 nM)
# In short: as §1
sequence,measurement,setting,value
CGTCCAAGGTCAGCAGGTCAGAGAAAGCGACGTG,PBM binding z-score,[1],4.32
same,PBM binding z-score,[2],6.59
same,PBM binding z-score,[3],6.67
same,PBM binding z-score,[4],2.55
same,PBM binding z-score,[5],5.72
same,PBM binding z-score,[6],3.92
same,PBM binding z-score,[7],2.42
same,PBM binding z-score,[8],1.83
CAAACTAGGTCAAGAGGTCAAAGGCCGCTTCCCG,PBM binding z-score,[1],5.53
same,PBM binding z-score,[2],8.17
same,PBM binding z-score,[3],7.84
same,PBM binding z-score,[4],2.67
same,PBM binding z-score,[5],7.98
same,PBM binding z-score,[6],4.21
same,PBM binding z-score,[7],2.35
same,PBM binding z-score,[8],4.46
ATACGTAGGTTAGGGTCATTCAGAAAGTAGGGAA,PBM binding z-score,[1],3.19
same,PBM binding z-score,[2],4.12
same,PBM binding z-score,[3],3.37
same,PBM binding z-score,[4],2.35
same,PBM binding z-score,[5],5.33
same,PBM binding z-score,[6],4.07
same,PBM binding z-score,[7],2.92
same,PBM binding z-score,[8],3.67
CAAACTAGGTCAAGGGGTCAAAGTCCGCTTCCCG,PBM binding z-score,[1],5.65
same,PBM binding z-score,[2],8
same,PBM binding z-score,[3],7.19
same,PBM binding z-score,[4],2.98
same,PBM binding z-score,[5],8.47
same,PBM binding z-score,[6],4.64
same,PBM binding z-score,[7],2.49
same,PBM binding z-score,[8],4.55
CCAACTAGGTCACCAGGACAGTGAAGAGGTTGGA,PBM binding z-score,[1],3.74
same,PBM binding z-score,[2],4.53
same,PBM binding z-score,[3],5.37
same,PBM binding z-score,[4],1.24
same,PBM binding z-score,[5],3.51
same,PBM binding z-score,[6],3.37
same,PBM binding z-score,[7],1.89
same,PBM binding z-score,[8],0.883
CCTGCTAGGTCATGGTCAGGTAATCTACAGTATG,PBM binding z-score,[1],3.22
same,PBM binding z-score,[2],4.26
same,PBM binding z-score,[3],4.73
same,PBM binding z-score,[4],1.77
same,PBM binding z-score,[5],3.01
same,PBM binding z-score,[6],3.55
same,PBM binding z-score,[7],1.97
same,PBM binding z-score,[8],0.414
TCGAATAGGTTACGGGGGCATTCAGGGATGAAGA,PBM binding z-score,[1],2.78
same,PBM binding z-score,[2],4.18
same,PBM binding z-score,[3],3.02
same,PBM binding z-score,[4],2.78
same,PBM binding z-score,[5],3.99
same,PBM binding z-score,[6],4.29
same,PBM binding z-score,[7],1.9
same,PBM binding z-score,[8],3.3
GCTGCTAGGTCAGGTTGGTCTGCTAACGGGTACG,PBM binding z-score,[1],2.51
same,PBM binding z-score,[2],2.46
same,PBM binding z-score,[3],3.25
same,PBM binding z-score,[4],0.755
same,PBM binding z-score,[5],1.04
same,PBM binding z-score,[6],1.89
same,PBM binding z-score,[7],0.834
same,PBM binding z-score,[8],0.554
AGTCGGAGGACAAAGGTCAGAGCTACGCCAGTGA,PBM binding z-score,[1],4.3
same,PBM binding z-score,[2],6.16
same,PBM binding z-score,[3],5.52
same,PBM binding z-score,[4],0.767
same,PBM binding z-score,[5],5.6
same,PBM binding z-score,[6],3.63
same,PBM binding z-score,[7],0.663
same,PBM binding z-score,[8],1.37
CGTCAAAGTTCAAGGTTACGTAACAGAAAGCAGC,PBM binding z-score,[1],4.45
same,PBM binding z-score,[2],5.57
same,PBM binding z-score,[3],6.33
same,PBM binding z-score,[4],4.73
same,PBM binding z-score,[5],4.85
same,PBM binding z-score,[6],3.43
same,PBM binding z-score,[7],1.33
same,PBM binding z-score,[8],3.55
TCGAGTAGGTAACGGGGGCATTCAGGGATGAAGA,PBM binding z-score,[1],1.54
same,PBM binding z-score,[2],2.02
same,PBM binding z-score,[3],1.09
same,PBM binding z-score,[4],1.75
same,PBM binding z-score,[5],1.74
same,PBM binding z-score,[6],3.76
same,PBM binding z-score,[7],1.33
same,PBM binding z-score,[8],2.49
ACTTACGGGTCAACGACGTTATAGCACGCGTATA,PBM binding z-score,[1],2.87
same,PBM binding z-score,[2],5.07
same,PBM binding z-score,[3],4.51
same,PBM binding z-score,[4],1.59
same,PBM binding z-score,[5],5.19
same,PBM binding z-score,[6],2.68
same,PBM binding z-score,[7],0.369
same,PBM binding z-score,[8],0.841
TAGCCTCGGTCATTGGGCCAGTATAGTACGCATC,PBM binding z-score,[1],1.53
same,PBM binding z-score,[2],1.54
same,PBM binding z-score,[3],2.62
same,PBM binding z-score,[4],-0.363
same,PBM binding z-score,[5],0.223
same,PBM binding z-score,[6],0.029
same,PBM binding z-score,[7],-0.772
same,PBM binding z-score,[8],-0.289
CTATGTAGGTAAAGGGGGTCATTCAGTTTGAAAG,PBM binding z-score,[1],3.55
same,PBM binding z-score,[2],4.43
same,PBM binding z-score,[3],2.93
same,PBM binding z-score,[4],2.5
same,PBM binding z-score,[5],5.6
same,PBM binding z-score,[6],3.66
same,PBM binding z-score,[7],1.73
same,PBM binding z-score,[8],6.01
ATATGTAGGTTAGTGTCATTCAGAAAGTAGGGAA,PBM binding z-score,[1],1.31
same,PBM binding z-score,[2],1.14
same,PBM binding z-score,[3],1.06
same,PBM binding z-score,[4],0.868
same,PBM binding z-score,[5],0.992
same,PBM binding z-score,[6],0.837
same,PBM binding z-score,[7],0.558
same,PBM binding z-score,[8],0.794
ATATGTGGGTTAGGGTCATTCAGAAAGTAGGGAA,PBM binding z-score,[1],3.67
same,PBM binding z-score,[2],4.16
same,PBM binding z-score,[3],3.23
same,PBM binding z-score,[4],2.95
same,PBM binding z-score,[5],5.55
same,PBM binding z-score,[6],4.42
same,PBM binding z-score,[7],4.11
same,PBM binding z-score,[8],4.92
CGTCCGAGGTCAAAGGTCAGTGAAGAGATGACGG,PBM binding z-score,[1],5.1
same,PBM binding z-score,[2],8.9
same,PBM binding z-score,[3],8.05
same,PBM binding z-score,[4],4.57
same,PBM binding z-score,[5],10.3
same,PBM binding z-score,[6],4.89
same,PBM binding z-score,[7],2.7
same,PBM binding z-score,[8],4.73
CGTCCAAGGTCAACGCTAGGTCAGTGAAAGCATT,PBM binding z-score,[1],5.38
same,PBM binding z-score,[2],7.88
same,PBM binding z-score,[3],7.21
same,PBM binding z-score,[4],3.69
same,PBM binding z-score,[5],6.38
same,PBM binding z-score,[6],4.61
same,PBM binding z-score,[7],3.53
same,PBM binding z-score,[8],2.6
CTAACTAGGTCACGAAAGGTCAAAGTCGAATGAC,PBM binding z-score,[1],5.7
same,PBM binding z-score,[2],7.92
same,PBM binding z-score,[3],8.55
same,PBM binding z-score,[4],2.56
same,PBM binding z-score,[5],8.14
same,PBM binding z-score,[6],5.08
same,PBM binding z-score,[7],2.55
same,PBM binding z-score,[8],3.54
CCTTACGGGTCAAGGTTATCGCACGGGTGGTACG,PBM binding z-score,[1],3.58
same,PBM binding z-score,[2],5.02
same,PBM binding z-score,[3],5.11
same,PBM binding z-score,[4],1.31
same,PBM binding z-score,[5],5.6
same,PBM binding z-score,[6],3.15
same,PBM binding z-score,[7],1.02
same,PBM binding z-score,[8],1.69
CTCTGTAGGTTAAGGGGGTCATTCAGTTTGAAAG,PBM binding z-score,[1],3.87
same,PBM binding z-score,[2],5.32
same,PBM binding z-score,[3],4.07
same,PBM binding z-score,[4],2.52
same,PBM binding z-score,[5],5.91
same,PBM binding z-score,[6],3.86
same,PBM binding z-score,[7],2.34
same,PBM binding z-score,[8],5.47
CCTTACAGGTCAAGGTTATAGCACGGGTGGTACG,PBM binding z-score,[1],3.78
same,PBM binding z-score,[2],5.27
same,PBM binding z-score,[3],5.53
same,PBM binding z-score,[4],1.83
same,PBM binding z-score,[5],4.72
same,PBM binding z-score,[6],3.18
same,PBM binding z-score,[7],1.33
same,PBM binding z-score,[8],1.73
ATATTTAGGTTAGGGTCATTCAGAAAGTAGGGAA,PBM binding z-score,[1],3.47
same,PBM binding z-score,[2],4.06
same,PBM binding z-score,[3],3.55
same,PBM binding z-score,[4],2.76
same,PBM binding z-score,[5],4.71
same,PBM binding z-score,[6],4.2
same,PBM binding z-score,[7],3.85
same,PBM binding z-score,[8],4.22
CGTCAAAGTTCAACTAAGGTAACTTAAAGCACGC,PBM binding z-score,[1],4.27
same,PBM binding z-score,[2],5.75
same,PBM binding z-score,[3],6.52
same,PBM binding z-score,[4],4.71
same,PBM binding z-score,[5],4.83
same,PBM binding z-score,[6],5.38
same,PBM binding z-score,[7],1.52
same,PBM binding z-score,[8],4.08
TTACCAAGGTGAACTGAGGTCGTTGATCCAACTC,PBM binding z-score,[1],2.38
same,PBM binding z-score,[2],2.52
same,PBM binding z-score,[3],1.54
same,PBM binding z-score,[4],1.71
same,PBM binding z-score,[5],2.63
same,PBM binding z-score,[6],4.93
same,PBM binding z-score,[7],3.07
same,PBM binding z-score,[8],3.63
CGAACTAGGTAACCAGGACAGTGAAGAGGTTGGA,PBM binding z-score,[1],0.378
same,PBM binding z-score,[2],0.0852
same,PBM binding z-score,[3],0.279
same,PBM binding z-score,[4],-0.359
same,PBM binding z-score,[5],0.345
same,PBM binding z-score,[6],1.37
same,PBM binding z-score,[7],0.609
same,PBM binding z-score,[8],-0.193
CATACCGGGTCAGCTAGGCCAGAGTAGGGACGGC,PBM binding z-score,[1],2.34
same,PBM binding z-score,[2],3.47
same,PBM binding z-score,[3],3.83
same,PBM binding z-score,[4],-0.0713
same,PBM binding z-score,[5],3
same,PBM binding z-score,[6],2.53
same,PBM binding z-score,[7],0.906
same,PBM binding z-score,[8],0.395
CTGTGTAGGTTAAGGGGGTCATTCAGTTTGAAAG,PBM binding z-score,[1],4.19
same,PBM binding z-score,[2],5.13
same,PBM binding z-score,[3],4.04
same,PBM binding z-score,[4],2.68
same,PBM binding z-score,[5],5.91
same,PBM binding z-score,[6],3.89
same,PBM binding z-score,[7],2.98
same,PBM binding z-score,[8],5.36

# From the supplement of paper PMC6555819
